Compounds with a hit are over-represented: about 0.32% of the library has one in this group of screens.
GPT2 inh – GPT2 alanine aminotransferase inhibition; Q8TD30; Recombinant GPT2, coupled pyruvate oxidase/HRP Amplex Red fluorescence; Potency, µM (titrated, usually from 57.7 µM), hits mostly inhibitors; 100,000 compounds, 0.25% hits; AID 1671188; note: nearly all actives have a fitted effect of over 60% in size
Target sequence (Q8TD30 whole entry, looked up): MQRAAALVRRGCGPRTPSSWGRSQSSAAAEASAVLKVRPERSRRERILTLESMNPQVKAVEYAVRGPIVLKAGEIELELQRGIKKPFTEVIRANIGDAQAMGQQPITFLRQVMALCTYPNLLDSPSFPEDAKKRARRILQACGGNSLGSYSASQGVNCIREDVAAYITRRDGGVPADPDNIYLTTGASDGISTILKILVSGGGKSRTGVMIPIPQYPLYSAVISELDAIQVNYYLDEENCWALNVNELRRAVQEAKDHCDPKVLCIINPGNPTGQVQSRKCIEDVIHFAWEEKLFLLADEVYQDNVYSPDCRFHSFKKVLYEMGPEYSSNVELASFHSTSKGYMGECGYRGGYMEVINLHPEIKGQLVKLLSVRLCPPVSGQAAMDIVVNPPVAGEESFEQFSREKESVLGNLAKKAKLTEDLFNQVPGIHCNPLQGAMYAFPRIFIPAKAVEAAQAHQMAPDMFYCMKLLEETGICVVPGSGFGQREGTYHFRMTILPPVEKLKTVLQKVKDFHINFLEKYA
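GPT2 10ng/uL, a-KG 250uM, L-Ala 2mM, HEPES pH7.5 + 0.0001% Tween; 30 min RT. Then Amplex mix (PO/HRP/ThPP), 30 min RT dark, fluorescence. AOA 50uM used as positive control.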
SNCA expr inh – SNCA gene expression inhibition; HEK-293 SNCA-luciferase knock-in, luminescence, 24 h; Potency, µM (highest dose often 57.2 µM), most hits filed as inhibitors; 140,000 compounds, 0.17% hits; note: nearly all actives have a fitted effect of over 45% in size
SNCA viab count – cell viability loss counter-screen | 150,000 compounds, 0.12% hits | HEK-293-SNCA-luc viability, GF-AFC fluorescence, 24 h | Potency, µM (highest dose often 57.1 µM), most hits filed as cytotoxic | AID 1671193; note: nearly all actives have a fitted effect of over 30% in size
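HEK-293-SNCA-luc cells (1500/well) plated 24 h, then exposed 24 h to a dilution series; GF-AFC added 30 min at 37C, fluorescence 405/540 nm; normalised to medium-only and DMSO wells, Hill fit.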
Each line names hits and unclear results; the compound was inactive in the other large screens; ! = a repeat was not active. Calls come from the whole dose curve; as a rule, active = well fitted curve in the direction sought with a large enough effect; inconclusive = small, poorly fitted or top-dose-only effect, or another doubt; inactive = no such curve, though single readings can be large; an effect the other way counts as inactive or inconclusive.

COc1ccc(-c2noc(CSc3nc4ccccc4[nH]3)n2)cc1	SNCA viab count inconclusive (no result: GPT2 inh)
COc1ccccc1-c1ccc(C(=O)N2CCC(NC(=O)c3ccccc3Cl)CC2)cc1	none
O=C(Nc1ccc(Br)cc1F)N1CCC(CN2CCCC2)CC1	none (no result: GPT2 inh)
CC(C)c1ccc(-c2nc(C(N)=O)c3c(n2)n(-c2ccc4c(c2)OCO4)c(=O)n3C)cc1	none (no result: GPT2 inh)
C=C1C(=O)O[C@@H]2C/C(C)=C\C(=O)/C=C(\C)[C@@H](OC(=O)/C(C)=C\C)[C@H](O)[C@@H]12	SNCA viab count 15µM (no result: SNCA expr inh)
O=C1c2cnc(-c3cccc(CO)c3)nc2OCCN1c1ccccc1	SNCA expr inh 7.9µM
COC1CCCN(c2ncccc2-c2cc(-c3ccccc3)nc3c(C)noc23)C1 (configuration not stated)	SNCA viab count inconclusive
C#CCn1c(=O)n(-c2cccc(Cl)c2C)c(=O)c2c3c(sc21)CN(C(C)=O)CC3	SNCA expr inh 4µM (no result: GPT2 inh)
CC(=O)N1CCc2c(sc3c2c(=O)n(-c2cccc(Cl)c2C)c(=O)n3Cc2ccccc2C)C1	SNCA viab count inconclusive (no result: GPT2 inh)
COc1ccc(N2CC3CCC(C2)N3Cc2ccc(C#N)cc2)cc1	GPT2 inh 10µM
Cc1cccc(C2CN(C)CCc3c2cc(O)c(O)c3Cl)c1 (configuration not stated)	GPT2 inh 7.1µM
c1cc(-c2ccco2)cc(-c2nc(C3CCOC3)no2)c1 (configuration not stated)	none
CN1CCCN(S(=O)(=O)c2cccc(Cl)c2)c2ccccc21	SNCA expr inh inconclusive
O=C(Cc1ccc(F)cc1)Nc1cc(C2CC2)nn1-c1ccccc1	none
C[C@H](C(=O)N1CCCC1)[C@@H]1CC[C@@]2(C)Cc3sc(-c4ccsc4)nc3[C@@H](C)[C@@H]2[C@H]1O	SNCA expr inh 5.62µM
O=C(O)CCC(=O)OC[C@@H](NC(=O)C(Cl)Cl)[C@H](O)c1ccc([N+](=O)[O-])cc1	GPT2 inh inconclusive
O=C(NCCN1CCCCC1)c1ccc(Cn2c(SCc3ccccc3)nc3cccnc32)cc1	SNCA viab count inconclusive (no result: GPT2 inh)
CC(C)(C)OC(=O)N1CC(Nc2ccc(O)cc2)C1	SNCA expr inh inconclusive, SNCA viab count inconclusive
Cn1ncc2c(C(=O)NCc3cccnc3)cc(-c3cccc(C(F)(F)F)c3)nc21	SNCA expr inh inconclusive, SNCA viab count inconclusive
C=C1C(=O)O[C@@H]2[C@H]3C(C)=CC(=O)C3=C(C)[C@@H](OC(=O)/C(C)=C\C)[C@H](O)[C@@H]12	SNCA viab count inconclusive (no result: SNCA expr inh)
O=C(c1cc(-c2ccc(Cl)cc2Cl)c2nncn2n1)N1CCCCC1	none
COc1ccc2cc1Nc1ccc(cc1)C[C@H](NC(=O)Cc1cccc(Cl)c1)C(=O)N(C)[C@H](C(=O)NCCC(C)C)C2	SNCA expr inh inconclusive, SNCA viab count inconclusive
COc1ccc(C(=O)N2CCc3[nH]nc(C(=O)NCCCc4ccccc4)c3C2)cc1	SNCA expr inh inconclusive
CN(C)c1ccc(NC(=S)N[C@H]2CO[C@H]3[C@@H]2OC[C@H]3OC(=O)Nc2cccc3ccccc23)cc1	GPT2 inh 8.9µM
COc1ccc(CC(=O)NC2CCN(c3nccc(Nc4ccc(OC)cc4)n3)CC2)cc1	none
C[C@]12C=CC(=O)C=C1CC[C@@H]1C2=CC[C@]2(C)[C@@H](C(=O)CN3CCN(c4cc(N5CCCC5)nc(N5CCCC5)n4)CC3)CC[C@@H]12	GPT2 inh 0.708µM
COc1ccccc1C(=O)NC1CCN(Cc2cccc(-c3cccs3)c2)CC1	SNCA expr inh inconclusive
O=C(NCCc1ccc(Cl)cc1)C1CCc2nnc(-c3cccc(C(F)(F)F)c3)n21 (configuration not stated)	none
CC(C)C(=O)NCC1CN(Cc2ccccc2)C(=O)c2c(ccnc2-c2ccc(OCC(=O)O)cc2)O1 (configuration not stated)	SNCA expr inh 2.82µM, SNCA viab count inconclusive
Cn1ncc2c(C(=O)Nc3cccc(Cl)c3)cc(-c3ccc(Cl)cc3Cl)nc21	none
O=C1[C@H](Cc2ccc(O)cc2)N2C(=O)CCN(C(=O)NCc3ccccc3)[C@H]2CN1Cc1cccc2ccccc12	SNCA expr inh inconclusive, SNCA viab count 24.1µM
C=C1C(=O)[C@@]23C(CC[C@@H]1[C@H]2O)[C@@]12CO[C@]3(O)[C@@H](O)[C@@H]1C(C)(C)CC[C@@H]2O (some centres not stated)	SNCA expr inh 34.1µM, SNCA viab count 29.9µM
O=C(c1nc(-c2ccc(Cl)nc2)c2ccccn12)N1CCCC1	none
Cc1cccc(CS(=O)(=O)c2ncc(Cl)c(C(=O)Nc3nc4ccc(F)cc4s3)n2)c1	SNCA expr inh inconclusive (no result: GPT2 inh)
CC(C)(Oc1nn(Cc2cccc(Cl)c2)c2ccccc12)C(=O)N1CCCC1	SNCA expr inh inconclusive, SNCA viab count inconclusive
COc1ccccc1Nc1ccnc(N2CCCC(C(=O)NCc3cccs3)C2)n1 (configuration not stated)	none
COc1ccc(N2CC3CCC(C2)N3Cc2ccc(NC(C)=O)cc2)cc1	GPT2 inh inconclusive
Cn1ncc2c(C(=O)N3CCN(Cc4ccccc4)CC3)cc(-c3ccc(Cl)cc3Cl)nc21	none
CC(C)NC(=O)CN1CCN(c2nccc(N3CCC(O)CC3)n2)CC1	SNCA expr inh inconclusive
COc1ccc(CCNc2ncnc3c2CN(c2cccc(C)c2)C(=O)CN3C)cc1	GPT2 inh inconclusive
CC(=O)N1CCOc2ccc(CCC(=O)NC(C)Cn3ccc(C)n3)cc2C1 (configuration not stated)	SNCA expr inh 20µM
COc1ccc(CCC(C)=O)cc1	none
Cc1noc(C)c1-c1cc2cc(CN(C)C)oc2c(Nc2cccc([S+](C)(=O)[O-])c2)n1	none
COc1ccc(-c2cc(-c3ccc4cn[nH]c4c3)cn3cncc23)cn1	SNCA expr inh inconclusive
CCCCCCCCCCCCCC(=O)N[C@H](CO)[C@H](O)c1ccc([N+](=O)[O-])cc1	SNCA expr inh 9.6µM
COCC(=O)NC1CCN(c2nccc(Nc3ccc(C)cc3)n2)CC1	none
O=C(O)c1ccc(OCCN2CCCCC2)cc1	none
O=C(Nc1ccc(F)cc1)c1cn2cc(-c3cccc(C(F)(F)F)c3)sc2n1	none
O=C(CC1CCCCN(Cc2ccccc2)C1=O)NCc1ccccc1 (configuration not stated)	SNCA expr inh inconclusive
COCCNC(=O)[C@@H](C)C1CC[C@@]2(C)Cc3sc(CSc4ccccc4)nc3[C@@H](C)[C@@H]2[C@H]1O (some centres not stated)	none
O=C(CN1C(=O)NC(c2ccc(Cl)cc2)C2=C1COC2=O)Nc1ccccc1 (configuration not stated)	SNCA expr inh inconclusive
CCCCc1ccc(NC(=O)CN2C(=O)NC(c3ccc(Cl)cc3)C3=C2COC3=O)cc1 (configuration not stated)	SNCA expr inh 13µM, SNCA viab count inconclusive
CCN1CCN(c2ccc(Nc3cc(N(C)C(=O)Nc4c(Cl)c(OC)cc(OC)c4Cl)ncn3)cc2)CC1	GPT2 inh 8.91µM, SNCA viab count inconclusive
Cc1ccc(C(=O)Nc2ccc(CN3CCN(C)CC3)c(C(F)(F)F)c2)cc1C#Cc1cnc2cccnn12	GPT2 inh inconclusive, SNCA expr inh inconclusive, SNCA viab count 30µM!

High-throughput results deposited in PubChem BioAssay by National Center for Advancing Translational Sciences (NCATS).
